# According to PubChem BioAssay (Tox21):
# Several values for one entry are separate records, joined by “and”; a condition that tells them apart may be missing. Equal entries are not always repeated. Results filed as inconclusive are left out. Where a call stands in place of a potency, no number is given. Some compounds were tested as several samples or in several runs, with calls that do not always agree. Activity calls are given as the source filed them. Unless noted, calls follow the shape of the full dose curve.
# Tests used:
# [1] = Nuclear factor erythroid 2-related factor 2/antioxidant responsive element (Nrf2/ARE) small molecule agonists: qHTS cell viability counter screen in human keratinocytes (AID 1919968; active = well fitted curve in the direction sought with a large enough effect in the repeat runs; an effect the other way counts as inactive or inconclusive; also: nearly all actives have a fitted effect of over 55% in size; also: potency is read from the fitted curve at half-maximal effect)
# Summary of the method: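 Seed 1,500 KeratinoSens cells per well, then incubate 5 h at 37 C/5% CO2. Add compounds in DMSO and incubate 23 h. Add CellTiter-Fluor, wait 1 h and read fluorescence.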
# [2] = Nuclear factor erythroid 2-related factor 2/antioxidant responsive element (Nrf2/ARE) small molecule agonists: luciferase reporter gene qHTS assay in human keratinocytes (AID 1919969); also: nearly all actives have a fitted effect of over 35% in size; also: potency is read from the fitted curve at half-maximal effect
# [3] = target: Gonadotropin-releasing hormone receptor (Homo sapiens) (UniProt P30968); assay: Human gonadotropin-releasing hormone receptor (GnRHR) small molecule agonists, calcium flux assay in GnRHR-HEK293 cells (AID 1920063); also: nearly all actives have a fitted effect of over 35% in size
# Gonadotropin-releasing hormone receptor (Homo sapiens), sequence (P30968 whole entry, looked up): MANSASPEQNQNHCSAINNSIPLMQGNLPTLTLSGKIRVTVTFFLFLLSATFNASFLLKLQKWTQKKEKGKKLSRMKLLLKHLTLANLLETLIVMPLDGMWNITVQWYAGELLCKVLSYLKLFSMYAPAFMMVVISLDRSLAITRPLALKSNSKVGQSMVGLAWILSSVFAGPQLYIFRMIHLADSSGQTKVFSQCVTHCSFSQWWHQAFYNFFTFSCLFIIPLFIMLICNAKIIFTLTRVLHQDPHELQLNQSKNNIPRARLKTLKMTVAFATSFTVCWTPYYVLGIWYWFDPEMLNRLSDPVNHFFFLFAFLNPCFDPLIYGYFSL
# Summary of the method: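 Cells: HEK293 stably expressing human GnRHR. Steps: overnight (18 h) culture, 1 h calcium dye loading at 37 C, compound addition, kinetic fluorescence read at 480/540 nm. Each compound tested at 15 concentrations in triplicate.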
# [4] = target: KiSS-1 receptor (Homo sapiens) (UniProt Q969F8); assay: Human kisspeptin (KISS1R) small molecule agonists, calcium flux assay in KISS1R-HEK293 cells (AID 1920064; active = well fitted curve in the direction sought with a large enough effect in the repeat runs; an effect the other way counts as inactive or inconclusive)
# KiSS-1 receptor (Homo sapiens), sequence (Q969F8 whole entry, looked up): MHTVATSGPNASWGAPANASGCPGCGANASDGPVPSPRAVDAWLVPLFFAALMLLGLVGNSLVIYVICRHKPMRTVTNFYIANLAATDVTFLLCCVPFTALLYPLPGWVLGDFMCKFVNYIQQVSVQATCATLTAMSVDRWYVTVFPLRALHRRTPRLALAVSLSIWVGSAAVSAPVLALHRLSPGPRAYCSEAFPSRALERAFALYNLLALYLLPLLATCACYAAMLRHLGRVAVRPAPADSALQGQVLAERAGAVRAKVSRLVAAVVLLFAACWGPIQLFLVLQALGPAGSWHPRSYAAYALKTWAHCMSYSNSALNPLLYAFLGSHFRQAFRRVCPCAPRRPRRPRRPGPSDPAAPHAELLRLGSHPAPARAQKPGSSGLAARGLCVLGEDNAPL
# Summary of the method: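 Cells plated and incubated 18 h; dye added, 1 h at 37 C; compounds in DMSO pinned in; signal read at 480/540 nm every second for 3 min. Each compound tested at 15 concentrations in triplicate.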
# [5] = G protein-coupled receptor (GPCR) small molecule agonists, calcium flux assay: HEK293 wild type cell line counter screen (AID 1920065)
# Summary of the method: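 Counter-screen of the Tox21 10K library for non-specific calcium release: dye-loaded cells received compounds in DMSO and were monitored by kinetic fluorescence (480/540 nm, 3 min). Fifteen concentrations, run in triplicate.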
# [6] = p53 small molecule agonists, cell-based qHTS assay with human liver microsomes (AID 1963577);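 also: p53 response element beta-lactamase reporter cells with liver microsomes plus NADPH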
# Summary of the method: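 In this qHTS, p53 response-element beta-lactamase cells receive test compound together with a microsome/NADPH activating system (0.5 mg/mL final each) and are incubated 16 h at 37 C before LiveBLAzer fluorescence detection.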
# [7] = p53 small molecule agonists, cell-based qHTS assay with rat liver microsomes (AID 1963578)
# Summary of the method: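 Agonist mode in p53RE-bla reporter cells, with compounds co-incubated 16 h at 37 C alongside 0.5 mg/mL rat liver microsomes and 0.5 mg/mL NADPH (final), followed by a 2 h LiveBLAzer detection step.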
# [8] = p53 small molecule agonists, cell-based qHTS assay with human liver microsomes: qHTS cell viability counter screen (AID 1963579); also: nearly all actives have a fitted effect of over 45% in size; also: potency is read from the fitted curve at half-maximal effect
# Summary of the method: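 Metabolically activated exposure: compounds, human liver microsomes and NADPH (0.5 mg/mL final apiece) were added to p53RE-bla cells seeded 5 h earlier, left 16 h at 37 C, and then assessed for viability by CellTiter-Glo luminescence.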
# [9] = p53 small molecule agonists, cell-based qHTS assay with rat liver microsomes: qHTS cell viability counter screen (AID 1963580); also: nearly all actives have a fitted effect of over 45% in size
# Summary of the method: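 Intracellular ATP, by CellTiter-Glo luminescence, defines viability. HCT-116 p53RE-bla cells, 4,000 per well, were compound-treated in the presence of rat liver microsomes and NADPH for 16 h at 37 C.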
# [10] = p53 small molecule agonists, cell-based qHTS assay: qHTS cell viability counter screen (AID 1963581); also: nearly all actives have a fitted effect of over 45% in size
# Summary of the method: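 Cells: HCT-116 with p53 response element-driven beta-lactamase. Treatment: 16 h, 37 C, compounds in DMSO. Read: CellTiter-Glo luminescence after 30 min RT.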
# [11] = p53 small molecule agonists, cell-based qHTS assay (AID 1963582; active = well fitted activation curve with a large enough effect in the signal ratio in the repeat runs, not every such curve was filed as active; the % refers to the signal ratio)
# Summary of the method: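 Quantitative HTS in p53RE-bla cells: after a 5 h settling period, compounds delivered in DMSO were left on cells for 16 h at 37 C, and reporter induction was measured as fluorescence following 2 h substrate loading.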
# [12] = target: 5-hydroxytryptamine receptor 2A (Homo sapiens) (UniProt P28223); assay: 5-hydroxytryptamine receptor 2A (HTR2A) small molecule agonists, cell-based qHTS assay (AID 1963587); also: nearly all actives have a fitted effect of over 30% in size
# 5-hydroxytryptamine receptor 2A (Homo sapiens), sequence (P28223 whole entry, looked up): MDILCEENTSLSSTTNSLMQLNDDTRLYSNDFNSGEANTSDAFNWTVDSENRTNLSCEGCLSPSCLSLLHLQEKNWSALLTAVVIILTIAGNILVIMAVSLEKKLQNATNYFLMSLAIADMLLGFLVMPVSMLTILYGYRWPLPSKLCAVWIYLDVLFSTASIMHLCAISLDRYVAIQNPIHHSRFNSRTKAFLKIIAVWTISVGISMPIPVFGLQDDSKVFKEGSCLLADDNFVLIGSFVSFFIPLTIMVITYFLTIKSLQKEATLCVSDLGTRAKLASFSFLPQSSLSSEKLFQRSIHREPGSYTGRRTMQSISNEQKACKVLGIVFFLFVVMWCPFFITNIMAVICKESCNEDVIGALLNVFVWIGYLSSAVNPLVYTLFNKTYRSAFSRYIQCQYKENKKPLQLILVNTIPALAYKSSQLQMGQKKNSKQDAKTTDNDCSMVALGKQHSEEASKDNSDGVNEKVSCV
# Summary of the method: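 Kinetic calcium-flux fluorescence (2 min, 1 sec intervals) after compound addition in agonist mode. HTR2A-CHO cells were cultured 18 h, then dye-loaded 1 h at 37 C.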
# [13] = target: Muscarinic acetylcholine receptor M1 (Homo sapiens) (UniProt P11229); assay: Cholinergic receptor muscarinic 1 (CHRM1) small molecule antagonists, cell-based qHTS assay (AID 1963588); also: nearly all actives have a fitted effect of over 40% in size; also: potency is read from the fitted curve at half-maximal effect
# Muscarinic acetylcholine receptor M1 (Homo sapiens), sequence (P11229 whole entry, looked up): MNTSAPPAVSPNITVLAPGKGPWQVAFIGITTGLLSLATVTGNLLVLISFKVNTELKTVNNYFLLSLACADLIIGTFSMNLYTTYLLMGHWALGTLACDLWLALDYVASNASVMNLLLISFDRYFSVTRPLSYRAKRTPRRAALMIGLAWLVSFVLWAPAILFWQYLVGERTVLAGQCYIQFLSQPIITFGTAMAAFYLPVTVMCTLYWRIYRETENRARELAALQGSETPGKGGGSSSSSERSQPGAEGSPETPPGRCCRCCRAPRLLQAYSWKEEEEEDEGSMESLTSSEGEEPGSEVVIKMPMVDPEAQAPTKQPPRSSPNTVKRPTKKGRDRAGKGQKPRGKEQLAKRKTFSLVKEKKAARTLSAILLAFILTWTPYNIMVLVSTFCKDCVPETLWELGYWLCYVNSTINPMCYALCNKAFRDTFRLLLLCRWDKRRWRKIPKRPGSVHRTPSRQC
# Summary of the method: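 CHRM1-CHO calcium-flux assay, antagonist mode. Cells were seeded 18 h, dye-loaded 1 h at 37 C and given compound for 5 min at RT, then acetylcholine was added at 50nM. FDSS fluorescence was read 3 min; 15 concentrations, three runs.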
# [14] = target: Muscarinic acetylcholine receptor M1 (Homo sapiens) (UniProt P11229); assay: Cholinergic receptor muscarinic 1 (CHRM1) small molecule agonists, cell-based qHTS assay (AID 1963589); also: nearly all actives have a fitted effect of over 35% in size
# Summary of the method: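 Agonist-mode qHTS in CHO cells stably carrying human muscarinic M1. Intracellular calcium is tracked by fluorescence every second after compound transfer; each compound runs at 15 concentrations in three independent runs.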
# [15] = cAMP Responsive Elements (CRE) small molecule agonists, cell-based qHTS assay (AID 1963590)
# Summary of the method: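 Agonist mode qHTS in CRE-bla HEK 293T cells: compounds dosed from DMSO for 3 h at 37 C/5% CO2, followed by LiveBLAzer B/G FRET substrate for 2 h at room temperature.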
# [16] = cAMP Responsive Elements (CRE) small molecule antagonists, cell-based qHTS assay (AID 1963591; active = well fitted inhibition curve with a large enough effect in the signal ratio in the repeat runs, not every such curve was filed as active; the % refers to the signal ratio)
# Summary of the method: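 Antagonist mode: test compounds are co-incubated with the adenylyl cyclase activator NKH477 (0.25 uM final) on CRE-bla HEK293T cells for 3 h at 37 °C, followed by LiveBLAzer substrate loading.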
# [17] = target: Beta-2 adrenergic receptor (Homo sapiens) (UniProt P07550); assay: Adrenergic beta2 receptor (ADRB2) small molecule antagonists, cell-based qHTS assay (AID 1963592); also: series mostly up to about 92 µM; nearly all actives have a fitted effect of over 50% in size
# Beta-2 adrenergic receptor (Homo sapiens), sequence (P07550 whole entry, looked up): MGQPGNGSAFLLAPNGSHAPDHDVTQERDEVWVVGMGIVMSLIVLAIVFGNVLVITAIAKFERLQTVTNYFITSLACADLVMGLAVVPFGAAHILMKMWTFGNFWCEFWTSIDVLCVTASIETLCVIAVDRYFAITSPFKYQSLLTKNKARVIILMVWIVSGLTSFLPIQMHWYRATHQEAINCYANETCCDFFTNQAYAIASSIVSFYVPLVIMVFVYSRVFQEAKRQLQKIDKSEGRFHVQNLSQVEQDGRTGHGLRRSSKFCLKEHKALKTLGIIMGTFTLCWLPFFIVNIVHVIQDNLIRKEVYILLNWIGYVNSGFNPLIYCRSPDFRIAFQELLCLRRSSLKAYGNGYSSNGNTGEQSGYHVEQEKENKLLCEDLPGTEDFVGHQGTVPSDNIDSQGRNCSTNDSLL
# Summary of the method: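 Cells (CHO, stable ADRB2 overexpression) incubated 18-20hr at 37C; compounds added from DMSO; agonist mix (1nM isoproterenol, 100uM IBMX, 25uM Ro-20-1724) added; 0.5hr RT; d2-cAMP and anti-cAMP-cryptate added; 1hr RT; 665/615 nm read.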
# [18] = target: D(2) dopamine receptor (Homo sapiens) (UniProt P14416); assay: Dopamine D2 receptor (DRD2) small molecule agonists, cell-based qHTS assay (AID 1963594); also: nearly all actives have a fitted effect of over 35% in size
# D(2) dopamine receptor (Homo sapiens), sequence (P14416 whole entry, looked up): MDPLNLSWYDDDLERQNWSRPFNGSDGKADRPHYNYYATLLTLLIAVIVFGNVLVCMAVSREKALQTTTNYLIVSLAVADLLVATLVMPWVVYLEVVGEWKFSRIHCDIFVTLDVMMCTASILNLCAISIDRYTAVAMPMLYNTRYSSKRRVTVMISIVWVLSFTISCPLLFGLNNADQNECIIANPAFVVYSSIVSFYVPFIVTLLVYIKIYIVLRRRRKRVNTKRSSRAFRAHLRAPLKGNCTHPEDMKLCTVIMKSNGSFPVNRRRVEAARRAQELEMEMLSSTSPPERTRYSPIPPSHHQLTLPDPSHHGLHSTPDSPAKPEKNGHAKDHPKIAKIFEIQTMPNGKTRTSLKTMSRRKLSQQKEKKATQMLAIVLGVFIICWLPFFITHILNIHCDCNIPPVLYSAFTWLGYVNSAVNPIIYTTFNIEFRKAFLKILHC
# Summary of the method: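 cAMP accumulation in DRD2-HEK293 cells measured by HTRF after 1 h detection; compounds added 10 min before NKH477 (200nM […]) forskolin-analogue stimulation, 30 min at room temperature, with Ro20-1724 present at 0.1 mM final.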
# [19] = target: D(2) dopamine receptor (Homo sapiens) (UniProt P14416); assay: Dopamine D2 receptor (DRD2) small molecule antagonists, cell-based qHTS assay (AID 1963595; active = well fitted inhibition curve with a large enough effect in the signal ratio in the repeat runs, with a control signal flat; the % refers to the signal ratio)
# Summary of the method: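 Antagonism was scored as restored cAMP in HEK293-DRD2 cells. These cells were stimulated with 200 nM NKH477 and 12 nM quinpirole for 30 min at room temperature, in the presence of 0.1 mM Ro20-1724.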
# [20] = target: Beta-2 adrenergic receptor (Homo sapiens) (UniProt P07550); assay: Adrenergic beta2 receptor (ADRB2) small molecule agonists, cell-based qHTS assay (AID 1963593);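 also: CHO cells stably overexpressing human ADRB2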
# Summary of the method: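 CHO cells stably over-expressing ADRB2 were plated overnight at 37C, then dosed with compounds plus a stimulation mix containing 100uM IBMX and 25uM Ro-20-1724 for 0.5hr at room temperature. cAMP was measured by HTRF competition, 1hr.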
SMILES,Potency [1],Potency [2],Potency [3],Potency [4],Potency [5],Potency [6],Potency [7],Potency [8],Potency [9],Potency [10],Potency [11],Potency [12],Potency [13],Potency [14],Potency [15],Potency [16],Potency [17],Potency [18],Potency [19],Potency [20]
O=C(O)/C=C/c1cnc[nH]1,inactive,inactive,inactive,inactive,inactive,inactive,inactive,inactive,inactive,inactive,inactive,inactive,inactive,inactive,inactive,inactive,inactive,inactive,inactive,–
O=c1[nH]c(=O)n([C@H]2CCCO2)cc1F,inactive,inactive,inactive,inactive,inactive,inactive,inactive,inactive,inactive,inactive,inactive,–,–,–,inactive,inactive,inactive,inactive,inactive,inactive
CCOC(=O)n1ccn(C)c1=S,inactive,inactive,inactive,inactive,inactive,inactive,inactive,inactive,inactive,inactive,inactive,–,–,–,inactive,inactive,inactive,inactive,inactive,inactive
COCCCOc1ccnc(CS(=O)c2nc3ccccc3[nH]2)c1C (stereo not drawn),inactive,30.5 µM (active),inactive,inactive,inactive,inactive,inactive,inactive,inactive,inactive,inactive,–,–,–,inactive,inactive,inactive,inactive,inactive,inactive
Cn1cnc2c(F)c(Nc3ccc(Br)cc3Cl)c(C(=O)NOCCO)cc21,inactive,inactive,inactive,inactive,inactive,inactive,inactive,inactive,inactive,inactive,inactive,inactive,inactive,inactive,inactive,inactive,inactive,inactive,inactive,–
C[Si](C)(C)Cl,inactive,inactive,inactive,inactive,inactive,inactive,inactive,inactive,inactive,inactive,inactive,inactive,inactive,inactive,inactive,inactive,inactive,inactive,–,inactive
CC(C)(C)c1ccc(S)cc1,inactive,48.6 µM (active),inactive,inactive,inactive,inactive,inactive,inactive,inactive,inactive,inactive,inactive,–,inactive,inactive,inactive,–,inactive,inactive,–
FC(F)(F)c1ccccc1-n1ccnc1,inactive,inactive,inactive,inactive,inactive,inactive,inactive,inactive,inactive,inactive,inactive,inactive,–,inactive,inactive,inactive,inactive,inactive,inactive,inactive
NCc1cccc(CN)c1,inactive,inactive,inactive,inactive,inactive,inactive,inactive,inactive,inactive,inactive,inactive,inactive,42.1 µM (active),inactive,inactive,inactive,inactive,inactive,inactive,–
C=CC(C)(CCC=C(C)C)OC=O (stereo not drawn),inactive,inactive,inactive,inactive,inactive,inactive,inactive,inactive,inactive,inactive,inactive,inactive,inactive,–,inactive,inactive,inactive,inactive,inactive,inactive
c1ccc(Nc2cccc3ccccc23)cc1,61.9 µM (active),inactive and 68.6 µM (active),inactive,inactive,inactive,inactive,inactive,46.4 µM (active),inactive,inactive,inactive,inactive,inactive,inactive,–,–,–,inactive,inactive,–
C=CCOCC(CO)(COCC=C)COCC=C,inactive,inactive,inactive,inactive,inactive,inactive,inactive,inactive,inactive,inactive,–,inactive,inactive,inactive,inactive,–,inactive,inactive,inactive,inactive
NNC(=O)c1cccc(C(=O)NN)c1,inactive,inactive,inactive,inactive,inactive,inactive,inactive,inactive,inactive,inactive,–,inactive,inactive,inactive,inactive,inactive,inactive,inactive,–,inactive
CCC1CCCCC1,inactive,inactive,inactive,inactive,inactive,inactive,inactive,inactive,inactive,inactive,–,inactive,inactive,inactive,inactive,inactive,inactive,inactive,inactive,inactive
